Measurements as given in PubChem BioAssay (EPA / NIEHS).
“And” between values parts separate entries of the source, which are not always exact repeats. Equal entries are not always repeated. A structure can be active in one record and inactive in another. The source made the active and inactive calls. Rule for the calls: active = hit-call score of the fitted dose curve at least 0.9, where 1 is the maximum; inactive = score below 0.9.

Assays:
[1] = ATG_PXRE_CIS: Attagene CIS-FACTORIAL HepG2 Assay for human Pregnane X Receptor Element (PXRE) (AID 2282957); conditions: HepG2 Attagene CIS-FACTORIAL PXRE reporter, mRNA; actives raise or lower the signal
Summary of the method: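 Cis-element reporter mRNA in human hepatoma HepG2 cells is measured 24 h post-dosing by RT-PCR, primer-extension labeling and capillary electrophoresis; gain or loss of signal is fitted relative to DMSO.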

[2] = ATG_PPRE_CIS: Attagene CIS-FACTORIAL HepG2 Assay for human Peroxisome Proliferator-activated Response Element (PPRE) (AID 2282958); conditions: HepG2 PPRE cis-element reporter, Attagene transcription factor profiling; actives raise or lower the signal
Summary of the method: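 Multiplexed reporter transcription units under cis-regulatory promoters were transfected into HepG2 cells to capture endogenous factor activity. A 24 h incubation preceded RNA isolation and fluorescent RT-PCR fragment analysis.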

[3] = ATG_RORE_CIS: Attagene CIS-FACTORIAL HepG2 Assay for human RAR-related Orphan Receptor Element (RORE) (AID 2282959); conditions: HepG2 Attagene cis-factorial RORE reporter, mRNA; actives raise or lower the signal
Summary of the method: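 Fluorescence intensity of reporter-specific cDNA fragments, separated by capillary electrophoresis, gives the signal. Source: HepG2 liver cells transiently transfected with cis-element reporters and exposed 24 h; DMSO-normalized bidirectional fit.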

[4] = ATG_Sox_CIS: Attagene CIS-FACTORIAL HepG2 Assay for human SRY-box transcription factor (SOX) (AID 2282960); conditions: HepG2 Attagene cis-factorial SOX reporter, mRNA; actives raise or lower the signal
Summary of the method: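 After 24 h of chemical treatment, transfected HepG2 reporter cells are lysed for total RNA. Transcript levels come from RT-PCR with labelled primer extension and capillary electrophoresis, analysed bidirectionally versus DMSO.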

[5] = target: Transcription factor Sp1 (Homo sapiens) (UniProt P08047); assay: ATG_Sp1_CIS: Attagene CIS-FACTORIAL HepG2 Assay for human Specificity Protein 1 (Sp1) (AID 2282961); conditions: HepG2 Sp1 cis-reporter transcription, actives raise or lower the signal
Summary of the method: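 Sp1-driven reporter mRNA, read as capillary electrophoresis fluorescence after RT-PCR, in transiently transfected HepG2 cells dosed for 24 h; signal change in either direction relative to DMSO.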

[6] = ATG_SREBP_CIS: Attagene CIS-FACTORIAL HepG2 Assay for human Sterol Regulatory Element Binding (SREBP) (AID 2282962); conditions: HepG2 Attagene cis-factorial SREBP reporter, mRNA; actives raise or lower the signal
Summary of the method: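 mRNA induction of transfected cis-promoter reporters in HepG2 cells, 24 h post-dose. Detection: RT-PCR with 6-FAM-labelled products, HpaI digest, capillary electrophoresis. DMSO served as negative control and baseline.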

[7] = target: Signal transducer and activator of transcription 3 (Homo sapiens) (UniProt P40763); assay: ATG_STAT3_CIS: Attagene CIS-FACTORIAL HepG2 Assay for human Signal Transducer and Activator of Transcription 3 (STAT3) (AID 2282963); conditions: HepG2, Attagene cis-factorial STAT3 reporter transcription; actives raise or lower the signal
Summary of the method: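 Transcript-level reporter assay. HepG2 transient MRTU transfection, 24 h exposure, fluorescence detection after RT-PCR and CE; DMSO baseline.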

[8] = ATG_TA_CIS: Attagene CIS-FACTORIAL HepG2 Assay for human TA Basal Promoter (AID 2282964); conditions: HepG2 Attagene CIS-factorial TA basal promoter reporter; actives raise or lower the signal
Summary of the method: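 Background internal-marker endpoint from a 52-component HepG2 cis-reporter panel. Cells treated 24 h; reporter transcripts quantified via RT-PCR and CE fluorescence against DMSO baseline.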

[9] = ATG_TCF_b_cat_CIS: Attagene CIS-FACTORIAL HepG2 Assay for human T-Cell-Factor with beta-catenin (TCF/b-cat) (AID 2282965); conditions: HepG2 TCF/beta-catenin cis-reporter transcription, actives raise or lower the signal
Summary of the method: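 HepG2 cells transiently transfected with multiple cis-promoter-regulated reporter transcription units, so endogenous transcription factor activity is measured. Reporter mRNA read 24 hours after dosing by RT-PCR, fluorescent labelling and capillary electrophoresis; bidirectional fitting against DMSO.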

[10] = target: Paired box protein Pax-6 (Homo sapiens) (UniProt P26367); assay: ATG_Pax6_CIS: Attagene CIS-FACTORIAL HepG2 Assay for human Paired Box 6 (PAX6) (AID 2282956); conditions: HepG2 CIS-FACTORIAL PAX6 reporter transcription, RNA readout; actives raise or lower the signal
Summary of the method: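 Multiplexed cis-reporter HepG2 system; 24 h treatment; reporter mRNA read by RT-PCR/CE fluorescence; bidirectional fit vs DMSO.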

Measured: AC50

Sequence of Signal transducer and activator of transcription 3 (Homo sapiens) (P40763 whole entry, looked up): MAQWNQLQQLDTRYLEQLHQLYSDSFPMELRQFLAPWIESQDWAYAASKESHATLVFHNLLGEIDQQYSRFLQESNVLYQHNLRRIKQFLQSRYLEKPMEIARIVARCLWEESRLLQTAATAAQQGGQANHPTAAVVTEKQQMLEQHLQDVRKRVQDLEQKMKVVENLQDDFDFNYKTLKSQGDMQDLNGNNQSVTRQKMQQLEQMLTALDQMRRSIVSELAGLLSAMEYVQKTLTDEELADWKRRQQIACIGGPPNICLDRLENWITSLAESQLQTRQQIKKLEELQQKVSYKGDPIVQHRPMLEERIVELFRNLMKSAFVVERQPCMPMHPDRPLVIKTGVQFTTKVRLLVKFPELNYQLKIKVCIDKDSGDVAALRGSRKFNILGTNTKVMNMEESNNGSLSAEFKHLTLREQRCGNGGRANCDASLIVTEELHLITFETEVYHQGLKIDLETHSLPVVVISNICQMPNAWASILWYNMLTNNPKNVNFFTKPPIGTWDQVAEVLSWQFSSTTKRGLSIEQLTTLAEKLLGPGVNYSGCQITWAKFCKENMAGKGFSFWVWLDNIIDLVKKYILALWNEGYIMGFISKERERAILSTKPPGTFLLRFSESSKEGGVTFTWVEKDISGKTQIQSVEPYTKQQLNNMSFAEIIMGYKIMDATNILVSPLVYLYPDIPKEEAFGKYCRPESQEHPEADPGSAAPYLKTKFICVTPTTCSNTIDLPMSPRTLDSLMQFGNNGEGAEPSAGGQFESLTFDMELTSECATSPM
Sequence of Paired box protein Pax-6 (Homo sapiens) (P26367 whole entry, looked up): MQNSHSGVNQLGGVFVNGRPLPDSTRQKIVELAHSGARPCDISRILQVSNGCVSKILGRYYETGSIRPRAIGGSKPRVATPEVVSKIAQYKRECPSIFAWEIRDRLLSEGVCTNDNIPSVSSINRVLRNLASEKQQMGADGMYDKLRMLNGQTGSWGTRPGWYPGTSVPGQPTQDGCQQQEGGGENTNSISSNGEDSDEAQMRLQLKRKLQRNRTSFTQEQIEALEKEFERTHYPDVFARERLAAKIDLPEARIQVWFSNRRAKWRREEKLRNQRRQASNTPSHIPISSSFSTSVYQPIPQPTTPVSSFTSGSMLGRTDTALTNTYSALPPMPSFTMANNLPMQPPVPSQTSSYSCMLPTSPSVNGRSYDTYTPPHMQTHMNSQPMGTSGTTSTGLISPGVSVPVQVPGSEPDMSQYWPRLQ
Sequence of Transcription factor Sp1 (Homo sapiens) (P08047 whole entry, looked up): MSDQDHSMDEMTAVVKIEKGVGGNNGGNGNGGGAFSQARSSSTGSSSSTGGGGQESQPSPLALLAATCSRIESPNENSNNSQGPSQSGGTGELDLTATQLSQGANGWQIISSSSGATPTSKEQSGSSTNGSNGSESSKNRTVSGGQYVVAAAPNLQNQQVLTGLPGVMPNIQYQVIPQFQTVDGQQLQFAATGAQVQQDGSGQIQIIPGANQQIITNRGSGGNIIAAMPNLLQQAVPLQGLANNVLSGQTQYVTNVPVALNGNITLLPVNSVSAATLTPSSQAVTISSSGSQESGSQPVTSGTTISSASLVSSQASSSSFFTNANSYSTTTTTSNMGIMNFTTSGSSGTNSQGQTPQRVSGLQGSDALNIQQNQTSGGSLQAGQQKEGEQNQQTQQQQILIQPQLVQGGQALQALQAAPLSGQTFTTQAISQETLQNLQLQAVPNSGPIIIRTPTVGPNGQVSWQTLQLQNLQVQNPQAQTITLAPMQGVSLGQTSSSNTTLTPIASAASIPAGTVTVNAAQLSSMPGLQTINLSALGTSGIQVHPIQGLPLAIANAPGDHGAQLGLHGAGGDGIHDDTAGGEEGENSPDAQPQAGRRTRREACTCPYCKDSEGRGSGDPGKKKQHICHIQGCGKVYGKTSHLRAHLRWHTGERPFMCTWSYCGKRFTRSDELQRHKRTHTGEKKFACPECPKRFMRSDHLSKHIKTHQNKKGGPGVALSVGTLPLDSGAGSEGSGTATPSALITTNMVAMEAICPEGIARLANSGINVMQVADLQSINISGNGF

NC(=O)NN=Cc1ccc([N+](=O)[O-])o1
inactive: [1] | [2] | [3] | [4] | [5] | [6] | [7] | [8] | [9]

OC(CCl)CCl
inactive: [1] | [2] | [3] | [4] | [5] | [6] | [7] | [8] | [9]

C=CCc1cc(S(=O)(=O)c2ccc(O)c(CC=C)c2)ccc1O
inactive: [4] | [5] | [7]
active: [1] 2.77 µM | [2] 8.96 µM | [3] 17.4 µM | [6] 9.26 µM | [8] 33.4 µM | [9] 43.7 µM

CCCCCCCCCCCCCCO
inactive: [10] | [4] | [5] | [8] | [9]
active: [1] 100 µM | [7] 158 µM

Cc1cccc(O)c1C
active: [1] 31.1 µM
inactive: [1] | [2] | [3] | [4] | [5] | [7] | [8] | [9]

O=S(=O)(O)CCC(F)(F)C(F)(F)C(F)(F)C(F)(F)C(F)(F)C(F)(F)F
inactive: [10] | [1] | [2] | [3] | [4] | [5] | [7] | [8] | [9]

OCCNCCO
inactive: [10] | [1] | [4] | [5] | [7] | [8] | [9]

O=C(O)c1ccc2c(c1)nc(C(=O)NC1CCN(C3CC3)CC1)n2Cc1cc(-c2ccc(Cl)s2)on1
active: [2] 0.149 µM
inactive: [1] | [3] | [4] | [5] | [6] | [7] | [8] | [9]

CCCC(CCC)C(=O)O
inactive: [10] | [1] | [4] | [5] | [7] | [8] | [9]

OC(O)(C(F)C(O)(O)C(F)(F)F)C(F)(F)F
active: [2] 3.62 µM | [5] 64.6 µM and 96.6 µM | [6] 66.4 µM and 37.5 µM | [9] 3.07 µM
inactive: [1] | [2] | [3] | [4] | [7] | [8] | [9]

OCCOCCOCCO
inactive: [10] | [1] | [3] | [4] | [5] | [6] | [7] | [8] | [9]

c1ccc2c(c1)-c1cccc3c1c-2cc1ccccc13
active: [2] 2.26 µM
inactive: [1] | [2] | [3] | [4] | [5] | [7] | [8] | [9]

OC[C@H]1O[C@@H]2O[C@H]3[C@H](O)[C@@H](O)[C@@H](O[C@H]4[C@H](O)[C@@H](O)[C@@H](O[C@H]5[C@H](O)[C@@H](O)[C@@H](O[C@H]6[C@H](O)[C@@H](O)[C@@H](O[C@H]7[C@H](O)[C@@H](O)[C@@H](O[C@H]1[C@H](O)[C@H]2O)O[C@@H]7CO)O[C@@H]6CO)O[C@@H]5CO)O[C@@H]4CO)O[C@@H]3CO
inactive: [10] | [3] | [4] | [5] | [7] | [8] | [9]
active: [1] 18.4 µM

COc1cc(C(C)C)c2c(c1)S(=O)(=O)N(COc1cc(=O)n3cccc(OCCN4CCCCC4)c3n1)C2=O
active: [10] 8.11 µM | [1] 3.27 µM | [3] 8.25 µM | [4] 4.26 µM | [5] 3.94 µM | [6] 3.78 µM | [9] 4.04 µM
inactive: [7] | [8]

O=S(=O)(O)c1ccc(N=Nc2c(O)ccc3cc(S(=O)(=O)O)ccc23)cc1
inactive: [10] | [1] | [3] | [4] | [5] | [7] | [8] | [9]

OCC(CO)(CO)CO
inactive: [10] | [1] | [2] | [3] | [4] | [5] | [7] | [8] | [9]

CCc1cccc(CC)c1N
active: [1] 27.7 µM
inactive: [10] | [3] | [4] | [5] | [7] | [8] | [9]

NC(=O)N(O)[C@@H]1COc2cc(OCc3ccccc3)ccc21
inactive: [1] | [2] | [3] | [4] | [5] | [7] | [8] | [9]

OCc1c[nH]c2ccccc12
active: [1] 2.76 µM [middle of 5 runs] | [3] 2.51 µM [middle of 5 runs]
inactive: [4] | [5] | [7] | [8] | [9]

OC[C@H]1O[C@@](CO)(O[C@H]2O[C@H](CO)[C@@H](O)[C@H](O)[C@H]2O)[C@@H](O)[C@@H]1O
inactive: [1] | [2] | [3] | [4] | [5] | [6] | [7] | [8] | [9]

CC(=O)c1ccccc1
inactive: [1] | [2] | [4] | [5] | [7] | [8] | [9]

Cc1nc(-c2ccccn2)ncc1C(=O)Nn1cc(C)c2cc(F)ccc21
active: [1] 4.24 µM
inactive: [2] | [3] | [4] | [5] | [7] | [8] | [9]
